Laboratory results as given in PubChem BioAssay.
Measured potencies and affinities stand elsewhere. Calls of active or inactive are those of the source. No cut-off is given here; in the data, nearly all actives have IC50 up to about 0.98 µM.

The molecules below were run against Calcium-dependent protein kinase 1 (Plasmodium falciparum (isolate 3D7)) (UniProt P62344) (assay: PfCDPK1 kinase inhibitors, biochemical, TCAMS library (AID 1159585;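 note: inhibitors leave more ATP so luminescence rises with inhibition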)). Conditions: recombinant PfCDPK1, Kinase-Glo ATP depletion luminescence.
Calcium-dependent protein kinase 1 (Plasmodium falciparum (isolate 3D7)), sequence (P62344 whole entry, looked up): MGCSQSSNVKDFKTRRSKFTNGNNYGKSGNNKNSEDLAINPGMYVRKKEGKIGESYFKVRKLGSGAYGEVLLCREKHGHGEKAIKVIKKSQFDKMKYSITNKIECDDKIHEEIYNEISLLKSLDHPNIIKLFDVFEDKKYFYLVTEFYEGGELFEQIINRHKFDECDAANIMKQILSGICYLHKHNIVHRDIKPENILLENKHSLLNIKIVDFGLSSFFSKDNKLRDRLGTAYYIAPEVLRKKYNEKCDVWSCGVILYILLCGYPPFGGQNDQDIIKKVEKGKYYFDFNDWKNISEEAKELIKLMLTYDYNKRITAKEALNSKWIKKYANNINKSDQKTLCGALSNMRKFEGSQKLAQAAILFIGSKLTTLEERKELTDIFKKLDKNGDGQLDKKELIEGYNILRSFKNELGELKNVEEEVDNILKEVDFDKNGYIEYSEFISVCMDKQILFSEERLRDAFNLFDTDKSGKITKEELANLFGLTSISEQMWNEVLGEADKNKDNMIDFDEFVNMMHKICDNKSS

outcome, inactive:
COc1ccc(Cc2cnc(N)nc2N)cc1OCCCOc1ccccc1
CCOC(=O)c1c(-c2ccccc2)c(C(=O)OCC)n2ccccc12
Cc1cc(=O)c(-c2ccc(S(=O)(=O)c3ccc(Cl)cc3)cc2)c(C)[nH]1
Cc1[nH]c(C)c(-c2ccc(Oc3ccc(Cl)cc3)c(Cl)c2)c(=O)c1Br
COc1ccc2c(CNCCCCCCNCc3c(OC)ccc4cc(OC)ccc34)c(OC)ccc2c1
Cc1cc2c3c(N)nc(N)nc3ccc2n1C
COc1ccc(Cc2cnc3nc(N)nc(N)c3c2C)cc1OC
Nc1nc(N)c2c(Oc3ccc(Cl)c(Cl)c3)cccc2n1
CCCCCCCN(Cc1ccc(OC(C)(C)C(=O)OCC)cc1)C(=O)Cc1ccc(F)cc1F
Oc1c(CNC2CCCCC2)cc(Cl)c2ccccc12
COc1ccc2c(c1CNCCCCCCNCc1c(OC)ccc3c1CCCC3)CCCC2
COc1cc(Cc2cnc(N)nc2N)cc(OCCCCCCC(=O)O)c1OC
CCCCNCCOc1ccc(-c2nc(-c3ccccc3)c(-c3ccccc3)[nH]2)cc1
Nc1nc(N)c2c(Sc3ccc(F)cc3)cccc2n1
Cc1[nH]c(C)c(-c2ccc(Oc3ccc(F)cc3)cc2)c(=O)c1Br
Cc1[nH]c(C)c(-c2ccc(-c3ccc(F)cc3)cc2)c(=O)c1Cl
Cc1[nH]c(C)c(-c2ccc(Oc3cccc(OC(F)(F)F)c3)cc2)c(=O)c1Cl
CC1CN=C(c2ccc(NC(=O)Nc3ccc(C4=NCC(C)N4)cc3)cc2)N1 (centres undefined)
CCCCC#Cc1cnc2nc(N)[nH]c(=O)c2n1
COc1cc(Cc2cnc(N)nc2N)cc(OCCCS(=O)(=O)O)c1OC
CCCOc1ccc(CNCCCCCCNCc2ccc(OCCC)c3ccccc23)c2ccccc12
NC(N)=NC(=O)Nc1ccc(Cl)c(C(F)(F)F)c1
CCOC(=O)c1nc2ccc(SC3CCCCC3)cn2c1Br
CC(C)C(=O)Nc1c(F)cc(F)cc1CCc1ccc(O)cc1
CC(CN=C(N)c1cccc(C(N)=NCC(C)Oc2cccc(C3CCCCC3)c2)n1)Oc1cccc(C2CCCCC2)c1 (centres undefined)
CCNC(=NCc1ccccc1)NCCCCCCNC(=NCc1ccccc1)NCC
COc1ccc(OC)c(CC2c3ccc(Br)c(O)c3CCN2C)c1 (centres undefined)
CCc1ccc(Cc2cnc3nc(N)nc(N)c3c2C)cc1CC
COc1cc2c(cc1OC)C(C)(C)CN1Cc3c(c(CO)c(OC)c(OC)c3OC)CC21 (centres undefined)
Cc1c(Cc2ccc(C(C)C)cc2)cnc2nc(N)nc(N)c12
COc1ccc2c(OC)cccc2c1CNCCCCCCNCc1c(OC)ccc2c(OC)cccc12
CCCc1cc(Cc2cnc(N)nc2N)cc2c1OC(C)(C)C2
CCOc1cc(Cc2cnc(N)nc2N)ccc1OC
CCC1=C(C[C@H]2NCCc3cc(OC)c(OC)cc32)C[C@H]2c3cc(OC)c(OC)cc3CCN2C1
CCOc1cc2ncnc(Nc3ccc(OCc4ccccc4OC)c(OC)c3)c2cc1OCC
Cc1[nH]c(C)c(-c2ccc(Oc3ccc(Cl)cc3)cc2)c(=O)c1C
CN(Cc1cnc2nc(N)nc(N)c2n1)c1ccc(C(=O)N[C@H](CCC(=O)OC(C)(C)C)C(=O)N[C@@H](CCC(=O)OC(C)(C)C)C(=O)OC(C)(C)C)cc1
CCCCNCc1ccc(OCc2cccc(COc3ccc(CNCCCC)cc3I)c2)c(I)c1
CC(C)(C)c1ccc(-c2nnc(N)nc2N)cc1
